# Measured values as given in PubChem BioAssay AID1159580 (chemical genetic matrix, 2015).
# Among all 5,500 compounds or so, about 2,000 (36%) were called active. Inconclusive results (about 18%) are left out. This is one part of the list. Unmarked numbers belong to inactive results. No stated cut-off is given here; in the data, active means normalized growth mostly below about 0.91 (no sharp cut-off); inconclusive means no clear call, values can overlap the other calls; inactive means mostly above about 0.92.
# Test: chemical genetic growth profiling, strain panel (AID 1159580);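 further: tested at 20 µM; growth read once vehicle control cultures reached saturation at 30 °C; 1 = growth at the plate median or of vehicle wells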
# Details: S. cerevisiae deletion strains, growth OD
smiles,measurement,setting,value
COc1ccc(-c2coc3cc(OC(C)=O)cc(OC(C)=O)c3c2=O)cc1,normalized growth,"locus YAL021C, strain ccr4, stronger effect = lower value",0.964
same,normalized growth,"locus YAL026C, strain drs2, stronger effect = lower value",0.949
same,normalized growth,"locus YAL030W, strain snc1, stronger effect = lower value",0.958
same,normalized growth,"locus YBL061C, strain skt5, stronger effect = lower value",0.96
same,normalized growth,"locus YBR009C, strain hhf1, stronger effect = lower value",0.958
same,normalized growth,"locus YBR023C, strain chs3, stronger effect = lower value",0.967
same,normalized growth,"locus YBR171W, strain sec66, stronger effect = lower value",0.937
same,normalized growth,"locus YBR231C, strain swc5, stronger effect = lower value",0.957
same,normalized growth,"locus YBR279W, strain paf1, stronger effect = lower value",0.984
same,normalized growth,"locus YCL011C, strain gbp2, stronger effect = lower value",0.919
same,normalized growth,"locus YCL016C, strain dcc1, stronger effect = lower value",0.925
same,normalized growth,"locus YCL061C, strain MRC1, stronger effect = lower value",0.96
same,normalized growth,"locus YCL069W, strain vba3, stronger effect = lower value",0.953
same,normalized growth,"locus YCR088W, strain abp1, stronger effect = lower value",0.968
same,normalized growth,"locus YDL005C, strain med2, stronger effect = lower value",0.961
same,normalized growth,"locus YDL040C, strain nat1, stronger effect = lower value",0.983
same,normalized growth,"locus YDR001C, strain nth1, stronger effect = lower value",0.939
same,normalized growth,"locus YDR069C, strain doa4, stronger effect = lower value",0.92
same,normalized growth,"locus YDR137W, strain rgp1, stronger effect = lower value",0.871
same,normalized growth,"locus YDR159W, strain sac3, stronger effect = lower value",0.953
same,normalized growth,"locus YDR195W, strain ref2",1.01
same,normalized growth,"locus YDR297W, strain sur2, stronger effect = lower value",0.985
same,normalized growth,"locus YDR334W, strain swr1, stronger effect = lower value",0.887 (active)
same,normalized growth,"locus YDR335W, strain msn5, stronger effect = lower value",0.967
same,normalized growth,"locus YDR392W, strain spt3, stronger effect = lower value",0.576 (active)
same,normalized growth,"locus YEL003W, strain gim4, stronger effect = lower value",0.977
same,normalized growth,"locus YEL037C, strain rad23, stronger effect = lower value",0.972
same,normalized growth,"locus YEL061C, strain CIN8 (second series), stronger effect = lower value",0.965
same,normalized growth,"locus YER015W, strain faa2, stronger effect = lower value",0.951
same,normalized growth,"locus YER016W, strain bim1, stronger effect = lower value",0.972
same,normalized growth,"locus YER111C, strain swi4, stronger effect = lower value",0.968
same,normalized growth,"locus YER155C, strain BEM2 (second series), stronger effect = lower value",0.878
same,normalized growth,"locus YFR010W, strain ubp6, stronger effect = lower value",0.955
same,normalized growth,"locus YGL167C, strain pmr1, stronger effect = lower value",0.965
same,normalized growth,"locus YGL173C, strain kem1, stronger effect = lower value",0.922
same,normalized growth,"locus YGL227W, strain vid30, stronger effect = lower value",0.955
same,normalized growth,"locus YGL240W, strain doc1, stronger effect = lower value",0.961
same,normalized growth,"locus YGL253W, strain hxk2, stronger effect = lower value",0.925
same,normalized growth,"locus YHR013C, strain ard1, stronger effect = lower value",0.902
same,normalized growth,"locus YHR027C, strain rpn1, stronger effect = lower value",0.951
same,normalized growth,"locus YHR142W, strain chs7, stronger effect = lower value",0.874 (active)
same,normalized growth,"locus YJL092W, strain hpr5, stronger effect = lower value",0.923
same,normalized growth,"locus YJL095W, strain BCK1 (second series), stronger effect = lower value",0.963
same,normalized growth,"locus YJL115W, strain asf1, stronger effect = lower value",0.914
same,normalized growth,"locus YJL129C, strain trk1, stronger effect = lower value",0.861 (active)
same,normalized growth,"locus YJL154C, strain vps35, stronger effect = lower value",0.97
same,normalized growth,"locus YJL164C, strain tpk1, stronger effect = lower value",0.935
same,normalized growth,"locus YJL166W, strain qcr8, stronger effect = lower value",0.944
same,normalized growth,"locus YJL187C, strain SWE1, stronger effect = lower value",0.961
same,normalized growth,"locus YKL160W, strain elf1, stronger effect = lower value",0.988
same,normalized growth,"locus YKR026C, strain gcn3, stronger effect = lower value",0.965
same,normalized growth,"locus YKR091W, strain srl3, stronger effect = lower value",0.958
same,normalized growth,"locus YLL001W, strain dnm1, stronger effect = lower value",0.929
same,normalized growth,"locus YLL026W, stronger effect = lower value",0.967
same,normalized growth,"locus YLL041C, strain sdh2, stronger effect = lower value",0.963
same,normalized growth,"locus YLR027C, strain aat2, stronger effect = lower value",0.936
same,normalized growth,"locus YLR221C, strain rsa3, stronger effect = lower value",0.922
same,normalized growth,"locus YLR258W, strain gsy2, stronger effect = lower value",0.964
same,normalized growth,"locus YLR262C, strain YPT6 (second series), stronger effect = lower value",0.889
same,normalized growth,"locus YLR320W, strain mms22, stronger effect = lower value",0.927
same,normalized growth,"locus YLR342W, strain FKS1, stronger effect = lower value",0.968
same,normalized growth,"locus YLR357W, strain rsc2, stronger effect = lower value",0.981
same,normalized growth,"locus YLR370C, strain arc18, stronger effect = lower value",0.954
same,normalized growth,"locus YLR384C, strain iki3, stronger effect = lower value",0.968
same,normalized growth,"locus YML120C, strain ndi1, stronger effect = lower value",0.925
same,normalized growth,"locus YMR058W, strain fet3, stronger effect = lower value",0.935
same,normalized growth,"locus YMR125W, strain sto1, stronger effect = lower value",0.914
same,normalized growth,"locus YMR129W, stronger effect = lower value",0.966
same,normalized growth,"locus YMR205C, strain PFK2, stronger effect = lower value",0.91
same,normalized growth,"locus YMR231W, strain pep5, stronger effect = lower value",0.978
same,normalized growth,"locus YNL071W, strain lat1, stronger effect = lower value",0.845 (active)
same,normalized growth,"locus YNL209W, strain ssb2, stronger effect = lower value",0.963
same,normalized growth,"locus YNL248C, strain rpa49, stronger effect = lower value",0.967
same,normalized growth,"locus YNL322C, strain KRE1 (second series), stronger effect = lower value",0.923
same,normalized growth,"locus YNR049C, strain mso1, stronger effect = lower value",0.954
same,normalized growth,"locus YOR001W, strain rrp6, stronger effect = lower value",0.971
same,normalized growth,"locus YOR070C, strain gyp1, stronger effect = lower value",0.972
same,normalized growth,"locus YOR080W, strain dia2, stronger effect = lower value",0.955
same,normalized growth,"locus YOR083W, strain WHI5, stronger effect = lower value",0.976
same,normalized growth,"locus YOR106W, strain vam3, stronger effect = lower value",0.928
same,normalized growth,"locus YOR265W, strain rbl2, stronger effect = lower value",0.963
same,normalized growth,"locus YOR270C, strain vph1, stronger effect = lower value",0.834
same,normalized growth,"locus YPL051W, strain arl3, stronger effect = lower value",0.959
same,normalized growth,"locus YPL078C, strain atp4, stronger effect = lower value",0.968
same,normalized growth,"locus YPL106C, strain sse1, stronger effect = lower value",0.913
same,normalized growth,"locus YPL240C, strain hsp82, stronger effect = lower value",0.956
